Source: PubChem BioAssay (National Center for Advancing Translational Sciences (NCATS))
MARV entry inh: qHTS for Inhibitors of binding or entry into cells for Marburg Virus. Potency, µM (highest dose often 49.2 µM), without a hit: at the top dose activity change, negative = inhibition, hits mostly inhibitors. actives 6.5% (n = 18,000). AID 720532, 2013. Marburg virus pseudotype entry/binding inhibition, cell-based
Lassa entry: qHTS for Inhibitors of binding or entry into cells for Lassa Virus. Potency, µM (highest dose often 49.2 µM), for inactives: at the top dose activity change, negative = inhibition, actives largely listed as inhibitors. Lassa virus pseudotyped entry inhibition, cell-based qHTS. AID 720533, 2013. actives 4.1% (n = 18,000)
An asterisk follows results filed as active; ? = inconclusive; [ ] = another dose, or the depositor's remark. In the library only some 7.1% were active in any assay of this set; here they are far more common. The call rests on the fitted dose curve; tested in HEK293 cells. On the % scale 0 is the no-effect control and ±100 the full control effect; potency means the concentration at half of the fitted maximal effect.

SMILES	MARV entry inh	Lassa entry
CCN1C(=O)CC(CC(=O)N2CCCCC2c2nccs2)(c2ccccc2C)C1=O (centres undefined)	-17%	-2%
C#CCN(CC(=O)OCC)S(=O)(=O)CCNC1CC1	24%	14%
COc1cc(C(=O)N(Cc2cc3ccc(C)cc3nc2N(C)C)C2CC2)cc(OC)c1OC	-19%	-3%
COc1cc(-c2cc(C)c3cccc(OC)c3n2)cc2c1OCCN(C(=O)Cn1nc(C)cc1C)C2	0%	-2%
Cc1ccc2nc(NCCN)c3ncc(C)n3c2c1	7.9µM*	?
CCCCCCCCCCCCC(=O)N1CCCC[C@H]1CNC(=O)[C@@H](N)CCCCN	28µM*	-28%
COc1cc(C(C)=O)ccc1OCCCN1CCC(c2noc3cc(F)ccc23)CC1	6.3µM*	-13%
CCN(Cc1ccncc1)Cc1ccc2c(c1)CN(C(=O)c1ccc(C)cc1)CCO2	6%	-4%
CC(=Nc1ccc(S(N)(=O)=O)cc1)c1c(O)[nH]c2ccccc12	91%	95%
CC(C)Cc1nc2cc(NS(=O)(=O)N(C)C)cc(C(=O)N3CCc4sccc4C3)c2n1C	21%	-3%
O=S(=O)(O)c1ccc2c(c1)-c1nc-2nc2[nH]c(nc3nc(nc4[nH]c(n1)c1ccc(S(=O)(=O)O)cc41)-c1ccc(S(=O)(=O)O)cc1-3)c1ccc(S(=O)(=O)O)cc21	1.3µM*	?
COc1ccc2[nH]cc(CCNc3ncnc4ccc(-c5ccccc5C#N)cc34)c2c1	-3%	?
COC(=O)[C@@H]1OC(c2ccccc2)O[C@H]1C(=O)OC	5%	2%
COC(=O)[C@H]1[C@H]2C[C@@H]3c4[nH]c5cc(OC)ccc5c4CCN3C[C@H]2C[C@@H](OC(=O)/C=C/c2cc(OC)c(OC)c(OC)c2)[C@@H]1OC	10µM*	-28%[17.8 µM]
O=C(Nc1ccc(O)c2c(=O)cc(-c3ccccc3Cl)oc12)c1ccc(Cl)cc1Cl	-7%	-8%
CCOc1ccc(Cc2nccc3cc(OCC)c(OCC)cc23)cc1OCC	?	-9%
CC[C@H](c1ccc(O)cc1)[C@@H](CC)c1ccc(O)cc1	14%[17.8 µM]	?
CC1(C)OC2CC(=O)OCC23C1CC(=O)C1(C)C3CC[C@@]2(C)[C@H](c3ccoc3)OC(=O)C3OC312 (some centres undefined)	2%	-12%
C=C(C)CCN1C(=O)NC(c2cccc(C(F)(F)F)c2)C(C(=O)OC)=C1C (centres undefined)	-19%[8.59 µM]	-10%[8.59 µM]
